SMILES strings stand for the structures. Values joined by “and” are separate entries in the source; they are usually repeats but may differ in a detail not shown here. Equal values may be shown once. Screen size: about 16,000 compounds; about 5,800 (36%) were called active. Another 23% or so got no clear call; they are omitted. The list shows a part of the results. Values without a mark were called inactive. The call rests on the fitted dose curve; in most records, active means well fitted curve in the direction sought with a large enough effect; inconclusive means small, poorly fitted or top-dose-only effect, or effect the other way; inactive means no such curve, though single readings can be large or run the other way.
On the % scale 0 is the no-effect control and ±100 the full control effect.

Sequence of Cytochrome P450 2C19 (Homo sapiens) (P33261 whole entry, looked up): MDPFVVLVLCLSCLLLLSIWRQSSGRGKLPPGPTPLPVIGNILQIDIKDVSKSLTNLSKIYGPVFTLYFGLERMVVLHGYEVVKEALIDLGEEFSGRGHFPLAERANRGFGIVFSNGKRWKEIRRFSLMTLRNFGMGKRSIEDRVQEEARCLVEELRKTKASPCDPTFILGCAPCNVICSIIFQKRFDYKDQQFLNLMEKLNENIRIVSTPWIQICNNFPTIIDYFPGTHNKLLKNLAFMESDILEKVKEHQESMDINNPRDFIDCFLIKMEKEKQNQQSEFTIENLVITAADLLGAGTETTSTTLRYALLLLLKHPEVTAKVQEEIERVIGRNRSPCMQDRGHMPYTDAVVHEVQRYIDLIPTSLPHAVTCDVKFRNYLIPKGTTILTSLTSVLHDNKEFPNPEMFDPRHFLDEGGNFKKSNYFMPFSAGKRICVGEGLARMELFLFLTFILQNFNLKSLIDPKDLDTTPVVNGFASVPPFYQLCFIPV

This experiment has as its target Cytochrome P450 2C19 (Homo sapiens) (UniProt P33261). The experiment is described as follows: Cytochrome panel assay with activity outcomes. The conditions noted are these: recombinant CYP, pro-luciferin dealkylation, luminescence, p450-cyp2c19; series mostly up to 57.1 µM.
For orientation: AC50 means the concentration at which the activity in the assay is half-maximal. In the case of `COC(=O)N1CCC[C@@]2(CCN(c3ccncc3)C2)C1`, the AC50 result is “inactive”.
Regarding `CN(C)CCN(Cc1cccs1)c1ccccn1`, the AC50 result is “inactive”.
Regarding `FC(F)(F)c1nnc2c(Sc3ccc(Cl)cc3)nc3ccccc3n12`, the AC50 result was “inactive”.
In the case of `CCNc1ncc2nc(-c3ccc(OC)cc3)c(=O)n(CCOC)c2n1`, the AC50 entry is “inactive”.
For `CS(=O)(=O)Nc1ccc([N+](=O)[O-])cc1Oc1ccccc1`, the AC50 entry was “inactive”.
Same read-out and setting: under `Nc1cc(Cl)ccc1Oc1ccc(Cl)cc1` stands 562 nM (active); under `Cc1c(NC(=O)CN2C(=O)C3C4C=CC(C4)C3C2=O)c(=O)n(-c2ccccc2)n1C` (stereo not given), “inactive”.
Consider `COc1ccccc1CNc1ncncc1-c1ccccc1Cl`, for which the AC50 was 1260 nM (active).
Consider `Cc1nccn1C[C@@H]1CCc2c(c3ccccc3n2C)C1=O`, for which the activity, negative = inhibition is -18.2% [at 25.6 µM].
As for `CCN(CC)CC#CCC(C)(c1ccccc1)c1ccccc1`, the concentration at half-maximal activity (AC50) was 447 nM (active).
Turning to `O=C(O)c1ccc2c(c1)C(=O)N(C(Cc1ccc(O)cc1)C(=O)O)C2=O` (stereo not given), the AC50 entry is “inactive”.
On the same count and under the same terms, under `COc1c(/C=N/Nc2ccc([N+](=O)[O-])cc2[N+](=O)[O-])c(C)nn1-c1ccccc1` stands “inactive”; under `Cc1ccccc1Cn1cnc2c(cnn2C(C)(C)C)c1=O`, 2000 nM (active).
The same measure, in the same setting: under `CCCNC(=O)OC[C@@H]1O[C@H](CCO/N=C\[C@@H](C)[C@H](OCc2ccccc2)C(C)C)C=C[C@@H]1Oc1ccc(OC)cc1` stands 3160 nM (active).
Take `C[C@H]1COC(=O)[C@H](Cc2ccccc2)NC(=O)[C@@H](C)COC(=O)[C@H](Cc2ccccc2)NC1=O`: the activity, negative = inhibition was -17.3% [at 11.4 µM].
With `COc1ccc(O[C@H]2C=C[C@@H](c3ccccc3)O[C@H]2CO/N=C2/c3cc(OC)ccc3O[C@@H](c3cccc(OC)c3)[C@H]2O)cc1`, the concentration at half-maximal activity (AC50) was 501 nM (active).
Turning to `COC(=O)[C@@]1(Cc2ccccc2)[C@H]2c3cc(C(=O)N4CCCC4)n(Cc4cc(F)cc5c4OCOC5)c3C[C@H]2CN1C(=O)c1ccccc1`, the AC50 was 251 nM (active).
Same read-out and setting: under `C[C@@]1(C(NC(=O)c2cccs2)c2ccc(-c3ccccc3)cc2)C[C@H]1C1CCCCC1` (stereo not given in full) stands “inactive”.
With `CNc1cc(-c2ccccc2C(F)(F)F)ncn1`, the AC50 entry is “inactive”.
For `CCCNC(=O)OC[C@@H]1O[C@H](CCO/N=C2\c3cc(OC)ccc3O[C@H](c3cccc(OC)c3)[C@H]2O)C=C[C@@H]1Oc1ccc(OC)cc1`, the half-maximal activity concentration (AC50) is 1580 nM (active).
With `C[N+](C)(C)CCOC(N)=O`, the AC50 result was “inactive”.
Consider `CCOC(=O)CCCc1c[nH]c2ccccc12`, for which the AC50 was 5010 nM (active).
Turning to `CC(=O)OC[C@@H]1O[C@H](CCON=C(C)C)C=C[C@@H]1OC(C)=O`, the activity, negative = inhibition was -20.6% [at 11.4 µM].
On to `O=C(Nc1cccc(F)c1)N1CC2(CCN(C(=O)c3csnn3)CC2)C1`, for which the AC50 result was “inactive”.
In the case of `C[N+]1(C)CCC(OC(=O)C(c2ccccc2)c2ccccc2)CC1`, the AC50 result is “inactive”.
For `COc1cc(C)nc(N2CCCC(C(=O)Nc3cc(Cl)ccc3OC)C2)n1` (stereo not given), the half-maximal activity concentration (AC50) was 126 nM (active).
As to `NNS(=O)(=O)c1cc(C(=O)O)cc(C(=O)O)c1`, the activity, negative = inhibition was -25.2% [at 11.4 µM].
Consider `CCC(Sc1nc2cc3c(cc2c(=O)n1Cc1ccco1)OCO3)C(=O)Nc1cccc(OC)c1` (stereo not given), for which the concentration at half-maximal activity (AC50) is 7080 nM (active).
Regarding `CON(C)C(=O)c1nnc2c(n1)[nH]c1ccccc12`, the activity, negative = inhibition is -38.3% [at 11.4 µM].
With `CCn1cc(C(=O)O)c(=O)c2cc(F)c(N3CCN[C@@H](C)C3)c(F)c21`, the AC50 entry is “inactive”.
In the case of `Cn1c(=S)c2[nH]c(SCc3cccnc3)nc2n(C)c1=O`, the activity, negative = inhibition was 23.1% [at 11.4 µM].
Take `COc1ccc(C(=O)CN(C(=O)c2ccc(Cl)cc2)N2C(=O)c3ccccc3C2=O)cc1`: the AC50 was 4470 nM (active).
Regarding `COc1ccc(O[C@H]2C=C[C@@H](c3ccccc3)O[C@H]2COC(=O)CC/C(C)=N/O[C@@H]2O[C@H](COC(C)=O)[C@H](OC(C)=O)[C@H](OC(C)=O)[C@H]2OC(C)=O)cc1`, the AC50 is 1580 nM (active).
Turning to `COc1ccc(-c2csc(NC(=O)CCn3cnc4ccccc4c3=O)n2)cc1OC`, the AC50 was 2820 nM (active).
`COc1ccc(O[C@H]2C=C[C@@H](c3ccccc3)O[C@H]2CO/N=C\C[C@@H]2C=C[C@H](OC(C)=O)[C@H](COC(C)=O)O2)cc1`: the AC50 was 794 nM (active).
In the case of `COc1c(O[C@H]2O[C@@H](CO)[C@@H](O)[C@@H](O)[C@@H]2O)cc2c(c1OC)-c1ccc(SC)c(=O)cc1[C@H](NC(C)=O)CC2`, the AC50 result is “inactive”.
On the same count and under the same terms, under `COc1ccc(O[C@H]2C=C[C@@H](c3ccccc3)O[C@H]2COC(=O)CC/C(C)=N/OCC[C@@H]2C=C[C@H](OC(C)=O)[C@H](COC(C)=O)O2)cc1` stands 398 nM (active); under `CCNc1ncc2nc(-c3ccc(OC)cc3)c(=O)n(Cc3cccs3)c2n1`, “inactive”.
As for `O=c1cc(N2CCOCC2)oc2c(-c3ccccc3)cccc12`, the AC50 result is “inactive”.
For the compound `COC(=O)C/C=C\[C@@H](C)[C@@H](/C=N\OC[C@@H]1O[C@H](c2ccccc2)C=C[C@@H]1Oc1ccc(OC)cc1)NS(=O)(=O)c1ccc(C)cc1`, the concentration at half-maximal activity (AC50) was 398 nM (active).
On to `COc1cccc(Cn2c(=O)c(-c3ccccc3)nc3cnc(N(C)C)nc32)c1`, for which the AC50 result is “inactive”.
As to `Cc1nc2c(C(=O)NCc3ccc4c(c3)OCO4)c[nH]n2c(=O)c1Cc1ccccc1F`, the AC50 is 14100 nM (active).
For `COc1ccc(O[C@H]2C=C[C@@H](c3ccccc3)O[C@H]2CO/N=C2/[C@H]3O[C@@H]3[C@@H](O)[C@H]3[C@H]2CCn2c(=O)n(-c4ccccc4)c(=O)n23)cc1`, the AC50 was 2510 nM (active).
For the compound `N=C(N)SCCc1cnc[nH]1`, the AC50 result is “inactive”.
Take `N/C(=N\O)c1cn([C@@H]2O[C@@H](CO)[C@H](O)[C@@H]2O)c2ncnc(NO)c12`: the activity, negative = inhibition is 14.4% [at 11.4 µM].
As for `CCC(C)NS(=O)(=O)c1ccc(OCC(=O)NCC2CCCO2)cc1` (stereo not given), the AC50 result is “inactive”.
As for `CC(C)=CCNc1ncnc2nc[nH]c12`, the activity, negative = inhibition is 26.8% [at 11.4 µM].
As to `C=CCn1c(SCC(=O)N2CCc3ccccc3C2)nc2ccccc2c1=O`, the concentration at half-maximal activity (AC50) was 1580 nM (active).
As for `COC(=O)C/C=C\[C@@H](C)[C@@H](/C=N\OC[C@@H]1O[C@H](c2ccccc2)C=C[C@@H]1Oc1ccc(OC)cc1)OC`, the concentration at half-maximal activity (AC50) was 1580 nM (active).
As for `COc1ccccc1CNc1cc(-c2ccccc2C)ncn1`, the concentration at half-maximal activity (AC50) is 1000 nM (active).
With `O=C(CN1CCN(c2ncccn2)CC1)NCCC1=CCCCC1`, the AC50 was 4470 nM (active).
Same read-out and setting: under `Cc1ccc(S(=O)(=O)NC(=O)CSc2nc3ccccc3s2)cc1` stands “inactive”.
Regarding `CN1CC(c2ccccc2)C2(COc3ccccc3C2=O)C12C(=O)Nc1ccccc12` (stereo not given), the concentration at half-maximal activity (AC50) was 1120 nM (active).
As for `COCC(=O)N1CCC2(CC1)CN(C(=O)Nc1cccc(F)c1)C2`, the AC50 entry is “inactive”.
As to `Cc1cc2c(nc1C)CCCN2C[C@H](O)CN1CCCc2nc(-c3ccc(Br)cc3)ccc21`, the activity, negative = inhibition was -41.3% [at 11.4 µM] and -36.7% [at 11.4 µM].
As to `CCN(CC)S(=O)(=O)c1ccc2c(c1)nc(SCC(=O)N1CCOCC1)n2-c1ccccc1OC`, the AC50 entry is “inactive”.
Regarding `CN1CCc2cc(Cl)c(O)cc2[C@@H](c2ccccc2)C1`, the AC50 entry is “inactive”.
As to `O=C(CN1C(=O)NC2(CCCC2)C1=O)NCCC1=CCCCC1`, the concentration at half-maximal activity (AC50) was 14100 nM (active).
Consider `O=C(Nc1nnc(-c2ccc(Cl)cc2)o1)Nc1ccccc1Cl`, for which the AC50 entry is “inactive”.
Still for that read-out and setting: under `COc1ccccc1CN1CCCC2(CCN(C(=O)c3cccn3C)CC2)C1` stands “inactive”.
Same read-out and setting: under `O=C(COc1ccc(Cl)cc1)NCCC1=CCCCC1` stands 3980 nM (active).
In the case of `O=C(O)c1ccc(NCc2nc3cc4ccccc4cc3[nH]2)cc1`, the activity, negative = inhibition was 60.6% [at 11.4 µM].
With `CN1CCN(CN2C(=O)C3C4C=CC(C3C2=O)C2C3C(=O)N(CN5CCN(C)CC5)C(=O)C3C42)CC1` (stereo not given), the activity, negative = inhibition was 27.4% [at 11.4 µM].
On the same count and under the same terms, under `O[C@@H](c1cc(C(F)(F)F)nc2c(Cl)cc(Cl)cc12)[C@@H]1CCCCN1` stands -14.3% [at 11.4 µM].
Turning to `O=C1CC2(CCCC2)CC(=O)N1CCCCNC[C@H]1COc2ccccc2O1`, the AC50 entry is “inactive”.
Turning to `N#C/C(=C\c1cc([N+](=O)[O-])c(N2CCCCC2)cc1N1CCCCC1)c1nn(-c2ccccc2)c(N)c1C#N`, the AC50 was 282 nM (active).
For `COC(=O)[C@@]1(Cc2ccc(OC)cc2)[C@H]2c3cc(C(=O)N4CCCC4)n(CCn4cc([N+](=O)[O-])nc4C)c3C[C@H]2CN1C(=O)c1ccccc1`, the AC50 entry is “inactive”.
With `Cc1ccccc1N1CCN(S(=O)(=O)C[C@@]23CC[C@H](C[C@H]2NC(=O)[C@@H](N)CCS(C)(=O)=O)C3(C)C)CC1`, the AC50 entry is “inactive”.
As for `Cn1c(=O)[nH]c2ncn(C)c2c1=O`, the AC50 entry was “inactive”.
With `O=C(O)CC12C[C@H]3C[C@@H](CC(O)(C3)C1)C2`, the activity, negative = inhibition was 7.05% [at 11.4 µM].
`CC1CCN(c2cc(N3CCC(C)CC3)c([N+](=O)[O-])cc2/C=C(\C#N)c2nn(-c3ccccc3)c(N)c2C#N)CC1`: the half-maximal activity concentration (AC50) is 447 nM (active).
As for `O=C(/C=C/c1ccc2ccccc2c1)c1ccoc1`, the AC50 was 2000 nM (active).
In the case of `Nc1ncc(-c2ccccc2)n1CC1CCCO1` (stereo not given), the AC50 is 5620 nM (active).
Consider `CCCNC(=O)OC[C@H]1O[C@@H](CCO/N=C\[C@@H](NS(=O)(=O)c2ccc(C)cc2)[C@H](C)/C=C\CC(=O)OC)C=C[C@@H]1Oc1ccc(OC)cc1`, for which the AC50 was 3160 nM (active).
For the compound `Cc1cc(N2CCOCC2)ccc1/C=C1\SC(=O)N(C(C)C)C1=O`, the concentration at half-maximal activity (AC50) is 10000 nM (active).
With `COc1ccc(O[C@H]2C=C[C@@H](c3ccccc3)O[C@H]2COC(=O)CC/C(C)=N\OC[C@@H](O)[C@H]2O[C@H]3OC(C)(C)O[C@H]3[C@@H]2O)cc1`, the AC50 was 5.01 nM (active).
Turning to `CCNc1ncc2nc(-c3cccs3)c(=O)n(Cc3cccc(OC)c3)c2n1`, the AC50 result is “inactive”.
As to `COc1ccccc1CNc1ncncc1-c1ccccc1C`, the concentration at half-maximal activity (AC50) was 3980 nM (active).
Regarding `COc1ccc(C(=O)CCN(C)C)c2ccccc12`, the activity, negative = inhibition was -37.3% [at 11.4 µM].
`CC(C)=CCC/C(C)=C/CO/N=C1/C[C@@H](O)[C@@H](O)[C@@H]2[C@@H]3C(=O)N(C4CCCCC4)C(=O)[C@H]3CC[C@H]12`: the activity, negative = inhibition was -23.1% [at 11.4 µM].
For `CC(C)CO/N=C1/[C@H]2O[C@@H]2[C@@H](O)[C@H]2[C@H]1CCn1c(=O)n(C)c(=O)n12`, the activity, negative = inhibition is -6.23% [at 11.4 µM].
Take `Cn1c(=O)oc2cc(S(=O)(=O)NCCC(=O)N3CC=C(c4ccccc4)CC3)ccc21`: the AC50 was 6310 nM (active).
With `N#Cc1ccccc1-c1cncnc1NCc1cccnc1`, the AC50 result was “inactive”.
On the same count and under the same terms, under `Cc1cccc(NC(=S)Nc2ccc(Br)cc2)c1` stands 708 nM (active); under `COc1ccc(O[C@H]2C=C[C@@H](c3ccccc3)O[C@H]2COC(=O)CC/C(C)=N\O[C@@H](C)c2cc(-c3c(C)cc(C)cc3C)no2)cc1`, 100 nM (active); under `Cc1ccccc1-c1cncnc1Nc1ccc(F)cc1`, 5010 nM (active).
For the compound `O=C1C(Cl)=C(Sc2nnc3c4ccccc4c4ccccc4c3n2)C(=O)c2ccccc21`, the AC50 was 1580 nM (active).
As to `Cc1ccccc1Cn1cc(NC(=O)CSc2nc3c(c(C(F)(F)F)n2)CCc2ccccc2-3)cn1`, the AC50 is 3980 nM (active).
Take `C[C@@H]1C[C@H](OC(=O)c2ccccc2O)CC(C)(C)C1`: the AC50 is 10000 nM (active).
Turning to `CCCn1c(C)nc2c(c1=O)c1nc3ccccc3nc1n2CCC1=CCCCC1`, the concentration at half-maximal activity (AC50) is 8910 nM (active).

These data come from PubChem BioAssay AID1851 (National Center for Advancing Translational Sciences (NCATS), 2009).
